In paper PMC10726135, “HNF4α isoforms regulate the circadian balance between carbohydrate and lipid metabolism in the liver”:
The full ranking holds about 18,000 sequences; the median of “log2 normalized intensity” is about 0.36, and the highest 2% start at about 7.3. The sample holds the highest values, similar sequences and a random draw of the others, so the mix is not that of the screen.

The sequences below were run against T1, HNF4alpha8 (COS-7 nuclear extract) (Homo sapiens, UniProt P41235-5 1-452) (assay: protein-binding microarray; COS-7 nuclear extract on double-stranded Agilent 4x180k PBM; binding buffer, salt, pH and temperature not given in the material; high values mean tight binding). Conditions: chain copies: 2; label: 3' end of strand 1 on the slide; dsDNA, one strand shown.
T1 sequence: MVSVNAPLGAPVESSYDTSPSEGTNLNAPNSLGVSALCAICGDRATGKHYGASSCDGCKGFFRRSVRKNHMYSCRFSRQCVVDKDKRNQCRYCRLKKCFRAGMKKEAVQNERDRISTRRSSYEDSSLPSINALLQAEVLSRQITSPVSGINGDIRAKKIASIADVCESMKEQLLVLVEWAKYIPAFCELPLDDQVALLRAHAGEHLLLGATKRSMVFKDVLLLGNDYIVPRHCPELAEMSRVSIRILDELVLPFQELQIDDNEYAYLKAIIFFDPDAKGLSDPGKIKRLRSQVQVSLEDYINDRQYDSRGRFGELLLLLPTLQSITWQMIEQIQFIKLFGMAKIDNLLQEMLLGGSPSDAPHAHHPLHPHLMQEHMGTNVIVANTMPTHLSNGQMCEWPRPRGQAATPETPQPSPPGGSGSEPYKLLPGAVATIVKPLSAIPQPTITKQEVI
Outline: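 The binding signal is Agilent software's gProcessedSignal after background correction and normalization. Arrays were a custom Agilent SurePrint G3 4x180k design of double-stranded ~60-nt oligonucleotides with ~44,000 test sequences in quadruplicate, probed with nuclear extracts of COS-7 cells transiently expressing a human HNF4α isoform. Scans were made at 2-µm resolution on an Agilent G2565CA scanner.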

Sequence | binding signal [log2 normalized intensity]
ATTCCCTTTCTCCTCCCCTCCCCTCCCCCCGCCTAGGGAGATTAGAGTATCGGTCGA | 6.78
CTTCCAAGGCTGCAAGCAAACCTGCCCTTTGCCTAGGGAGATTAGAGTATCGGTCGA | 4.57
ATTTGACCCTTGGCCAGGTGCAGTGGCTCAGCCTAGGGAGATTAGAGTATCGGTCGA | 3.54
ATATGAAAGAGCCATGGACTGCTGACCTTTGCCTAGGGAGATTAGAGTATCGGTCGA | 7.13
GTGACCTTTGACCTCAGAGAGCCGGAAACTGCCTAGGGAGATTAGAGTATCGGTCGA | 8.02
TGTGACAGAAGTCATGTCTCATTGCCCCTTGCCTAGGGAGATTAGAGTATCGGTCGA | 4.58
CCTAGCCCCACCAAACTGACAGGTTAGACTGCCTAGGGAGATTAGAGTATCGGTCGA | 2.33
TGGTGCTATCTTTGCTCACTGTAACCTTTGGCCTAGGGAGATTAGAGTATCGGTCGA | 4.34
GGATATTTGATCAAAGGTCAGCTCTCCTTTGCCTAGGGAGATTAGAGTATCGGTCGA | 5.11
AATGTGCCCTTTGACCTCTCTCTCCTAACTGCCTAGGGAGATTAGAGTATCGGTCGA | 7.21
GGTCTGTTTGTGAAACAGTGGGCAATATGAGCCTAGGGAGATTAGAGTATCGGTCGA | 1.18
TGGCATCCCTGTGGTATTTGCTCTGTCATCGCCTAGGGAGATTAGAGTATCGGTCGA | 1.39
CTTTGGACTTGAATTATCCTTATGGTCTCTGCCTAGGGAGATTAGAGTATCGGTCGA | 0.611
GAGTACTTGGACTTTAACCTTTAGATTACTGCCTAGGGAGATTAGAGTATCGGTCGA | 7.94
CTCCACTTGGGTATCAGATAGTCCAATGTCGCCTAGGGAGATTAGAGTATCGGTCGA | 2.52
GCCTGCCCTTCGCTCCCCGACCTCCTGCTGGCCTAGGGAGATTAGAGTATCGGTCGA | 2.62
GGGAAGCAGTGAGGGTGGGTTCAAAGGTCAGCCTAGGGAGATTAGAGTATCGGTCGA | 8.86
GTTCTATGGGATGACCTTTGAGCAATAGGAGCCTAGGGAGATTAGAGTATCGGTCGA | 6.05
CTGGACTATGCCTTGAACTTTAAGGCACCTGCCTAGGGAGATTAGAGTATCGGTCGA | 1.67

Sequence | binding signal [log2 normalized intensity]
GAAACATCCACATGTGGGTCCAAAGAACATGCCTAGGGAGATTAGAGTATCGGTCGA | 3.82
TACTCATGTGGTCCTAAGACTAACCTTTGAGCCTAGGGAGATTAGAGTATCGGTCGA | 7.11
ACTTTGCCCTTTTTTTCTCTCCCCTTTTAAGCCTAGGGAGATTAGAGTATCGGTCGA | 2.63
ACCGTAAATGCATTATTGCACTGTGCTTTGGCCTAGGGAGATTAGAGTATCGGTCGA | 1.3
ACTGCCCGCTGGCCTCCCCATCCTCATGACGCCTAGGGAGATTAGAGTATCGGTCGA | 2.93
AACTGACACTTGTTTGAATTGTGATAATAAGCCTAGGGAGATTAGAGTATCGGTCGA | 1.04
GTGTTTAATGTTTTCATTCTGATTTGCACAGCCTAGGGAGATTAGAGTATCGGTCGA | 0.934
GGCATTAATTCTTCTTTGAAAGTTTGGTGGGCCTAGGGAGATTAGAGTATCGGTCGA | 1.65
TACTGGTTGAATGGACGGACAGGTAACGTAGCCTAGGGAGATTAGAGTATCGGTCGA | 0.899
CTGGAAATGTTTGTAGGGACTTTGACCCCTGCCTAGGGAGATTAGAGTATCGGTCGA | 10.4
TATAGTTTATCTACCTTTGTACCTTTAGTAGCCTAGGGAGATTAGAGTATCGGTCGA | 4.65
TTCCCCAGTGAGGATGTGTGCTCGAGGTGGGCCTAGGGAGATTAGAGTATCGGTCGA | 1.11
TGAGCCATCCTGAACAAATGTACTGGATATGCCTAGGGAGATTAGAGTATCGGTCGA | -0.391
TTAAGATTTGACCCTTGGCCAGGTGCAGTGGCCTAGGGAGATTAGAGTATCGGTCGA | 5.41
AGAGTGAGCAGCACTTTTGGAGTTTGACCTGCCTAGGGAGATTAGAGTATCGGTCGA | 8.51
TTGGACTTTGTACATTCCAAATACGATAATGCCTAGGGAGATTAGAGTATCGGTCGA | 5.9
ACCCCTGAATAGGTCTTGGAATGTGACGGCGCCTAGGGAGATTAGAGTATCGGTCGA | 1.5
TTATCTCAGATGAGACTTTGGACTTTTGAAGCCTAGGGAGATTAGAGTATCGGTCGA | 8.04
AAAGTTCAGTTGCAAAGAACAGAATCCAGTGCCTAGGGAGATTAGAGTATCGGTCGA | -0.777

Sequence | binding signal [log2 normalized intensity]
TCACAATGGGGCATGACTTGTTATCACCTGGCCTAGGGAGATTAGAGTATCGGTCGA | 0.285
CTTTAACGACCTTTGGACTTGAATTATCCTGCCTAGGGAGATTAGAGTATCGGTCGA | 8.83
GGCCGTGAAGCCGTCCTGTCCTGGACTTTCGCCTAGGGAGATTAGAGTATCGGTCGA | 4.47
TCTTCTTCTGGGGACTTCGGTCTTTTTTCTGCCTAGGGAGATTAGAGTATCGGTCGA | 2.67
CTTGTGTAATAACGAGACCTTAGCCCTGAAGCCTAGGGAGATTAGAGTATCGGTCGA | -0.451
AGCAAACACAAACTATGACCTTTGAAACTTGCCTAGGGAGATTAGAGTATCGGTCGA | 7.82
AGAGAGTTCTATGGGATGACCTTTGAGCAAGCCTAGGGAGATTAGAGTATCGGTCGA | 7.89
TAGTTAGAGTCACTGATAAGTCTGCTTGCCGCCTAGGGAGATTAGAGTATCGGTCGA | -0.858
TACCCCTGTGGTTGACCTTTAGTCTCTAGCGCCTAGGGAGATTAGAGTATCGGTCGA | 7.47
TTCCTCCCTTGGAATGTGACCTTAGACCCCGCCTAGGGAGATTAGAGTATCGGTCGA | 8.83
GCCTGCCCCTCTGACCTCTCCTCCTACCTTGCCTAGGGAGATTAGAGTATCGGTCGA | 3.39
GTGGTCCTAAAATTGACCTTTGATCACTCAGCCTAGGGAGATTAGAGTATCGGTCGA | 10.2
TCAGCCTTAACTCAAAAGGCCAAAGTCCAAGCCTAGGGAGATTAGAGTATCGGTCGA | 9.11
CACTGGCTCTGGGGTCAAAGTCCCCTGAGCGCCTAGGGAGATTAGAGTATCGGTCGA | 7.66
AATGGAGTTTGGTTTAAAGTTCAAGTCATAGCCTAGGGAGATTAGAGTATCGGTCGA | 2.74
CCCATCCCAGAGGTCAAACTATCTGAGGTGGCCTAGGGAGATTAGAGTATCGGTCGA | 1.93
GAATGCAACCACACCAACATGGACTTTGTCGCCTAGGGAGATTAGAGTATCGGTCGA | 6.59
CAGTTTGACCTTTGCATTCTTACCCAAGCCGCCTAGGGAGATTAGAGTATCGGTCGA | 5.1
GAGCAGCACTTTTGGAGTTTGACCTGGAGCGCCTAGGGAGATTAGAGTATCGGTCGA | 6.24
